Rows were chosen to be rich in hits. Some 19% of all compounds tested hit in one or more screens of this group.
TDP1 cell CPT: growth inhibition of DT40 Tdp1-/-;hTDP1 cells with camptothecin (screen for TDP1 inhibitors) | chicken DT40 Tdp1-/-;hTDP1 cells + 20 nM CPT, ATP luminescence, 48 h | Potency, µM (top dose mostly 46.2 µM), for the others: at the top dose activity change, negative = growth inhibition, hits mostly inhibitors | 420,000 tested, 12% active | AID 686979; further: potency means the concentration at half of the fitted maximal effect; nearly all actives have a fitted effect of over 55% in size
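Cell growth measured by CellTiter-Glo luminescence after a minimum 48 h, 37 C compound exposure with 20 nM CPT in Tdp1-knockout DT40 cells stably expressing hTDP1, seeded 400/well; qHTS titration format.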
DT40 TDP1 no CPT: qHTS for Inhibitors of human tyrosyl-DNA phosphodiesterase 1 (TDP1): qHTS in cells in absence of CPT; DT40 Tdp1-/- hTDP1 cells, no CPT, ATP luminescence, 48 h; Potency, µM (highest dose often 46.2 µM), without a hit: at the highest dose activity change, negative = growth inhibition, hits mostly inhibitors; 420,000 tested, 15% active; further: potency means the concentration at half of the fitted maximal effect; nearly all actives have a fitted effect of over 55% in size
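Chicken DT40 Tdp1-/- cells stably complemented with human TDP1 were seeded at 400 cells/well with DMSO in place of 20 nM camptothecin. After compound pinning, cells grew at least 48 hr at 37 °C; viability read by CellTiter-Glo luminescence.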
IL-1B inflam inh: blocks inflammasome-driven IL-1 beta release; THP-1 LPS/ATP IL-1B secretion, AlphaLISA, 16 h; hits give low values; activity change, % at 57.5 µM; 360,000 tested, 4.7% active; AID 743279; in the data active means activity change below about -50%; inconclusive means mostly about -30% to -49%
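Secreted IL-1B measured by AlphaLISA bead assay after 16 h compound exposure of THP-1 cells; compounds (final up to 57.5 uM) added 1 h before LPS (250 ng/mL) and ATP (1.25 mM) stimulation; lower signal means less secretion.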
HT1080-NT tox: kills 2HG-producing HT-1080-NT fibrosarcoma cells | 360,000 tested, 1.6% active | Potency, µM (highest dose often 46.1 µM), inactives show at the top dose activity, negative = less viability, most hits filed as cytotoxic | HT-1080-NT fibrosarcoma viability, CellTiter-Glo ATP luminescence, 48 h;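 further: NT is the 2HG producing partner of a matched IDH1 knockdown line; potency means the concentration at half of the fitted maximal effect; 0% = DMSO-treated cells and -100% = media-only wells without cells; nearly all actives have a fitted effect of over 55% in size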
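Read-out is CellTiter-Glo luminescence after 10 minutes at room temperature, following 48 hours' compound treatment of HT-1080-NT cells (750 cells/well, RPMI, 5% FBS, 37 degrees C).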
uPA surface inh: inhibitors of cell surface uPA generation; AID 540303; 330,000 tested, 0.31% active; Potency, µM (highest dose often 38.3 µM), inactives show top-dose activity change, negative = inhibition, actives largely listed as inhibitors; cell surface uPA generation assay, qHTS; active means well fitted inhibition curve with a large enough effect; inconclusive means small, poorly fitted or top-dose-only effect; inactive means no such curve, though single readings can be large or run the other way; tested in mouse RAW 264.7 cells; further: potency means the concentration at half of the fitted maximal effect; nearly all actives have a fitted effect of over 55% in size
HT1080 IDH1KD tx: kills HT-1080 cells with IDH1 knockdown; HT-1080 IDH1 knockdown viability, ATP luminescence, 48 h; Potency, µM (top dose mostly 46.1 µM), for inactives: at the top dose activity, negative = toxicity, most hits filed as cytotoxic; 360,000 tested, 2% active; AID 686971;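 further: potency means the concentration at half of the fitted maximal effect; 0% = DMSO wells and -100% = cell-free medium wells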
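Viability of IDH1-knockdown HT-1080 fibrosarcoma cells was assessed by CellTiter-Glo after 48 h at 37 °C with titrated compound; concentration-effect curves were classified by fit quality and response size.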
Numbers without * were called inactive; ? = inconclusive; nt = no result given; ! = a repeat was not active; [ ] = another dose, or the depositor's remark. Unless noted, the call rests on the fitted dose curve; in most records, active means well fitted curve in the direction sought with a large enough effect; inconclusive means small, poorly fitted or top-dose-only effect, or another doubt; inactive means no such curve, though single readings can be large; an effect the other way counts as inactive or inconclusive. Unless noted, on the % scale 0 is the no-effect control and ±100 the full control effect.

SMILES | TDP1 cell CPT | DT40 TDP1 no CPT | IL-1B inflam inh | HT1080-NT tox | uPA surface inh | HT1080 IDH1KD tx
CC(C)c1ccc(C(=O)Nc2ccc(S(=O)(=O)NC3=NCCCCC3)cc2)cc1 | 16.4µM* | 23.1µM* | -16.9 | -28.9% | nt | ?
CC(=O)N1c2ccccc2N=C(c2ccc3c(c2)OCO3)C1C(=O)NCc1ccccc1 (centres undefined) | ? | ? | -16.9 | 2.9% | nt | -8.9%
Cc1cc(C)nc(SCC(=O)Nc2ccc(S(=O)(=O)NC(C)(C)C)cc2)n1 | 16.4µM* | 14.6µM* | 4.7 | -12.2% | nt | ?
CCOC(=O)C1CCCN(C(=O)CNC(=O)c2ccc(Br)o2)C1 (centres undefined) | -12.7% | 10.9% | -11.0 | -1.0%[9.24 µM] | -1.2% | 11.2%
CCOC(=O)c1c(S(=O)(=O)N2CCCC(C(=O)Nc3cccc(Cl)c3)C2)c(C)n(C)c1C (centres undefined) | 9.2µM* | ? | nt | nt | nt | nt
O=C(N/N=C/c1ccco1)c1cccc(N2CCCC2=O)c1 | -16.1% | -23.2% | -5.2 | -7.8% | 2.4% | -11.8%
CC(C)NC(=O)Nc1ccc2c(c1)C(=O)N([C@@H](C)CO)C[C@H](C)[C@H](CN(C)S(=O)(=O)c1ccccc1)OCCCC[C@H](C)O2 | 18.4µM* | 11.6µM* | -3.9 | -0.2% | nt | -0.7%
c1ccc(-n2cc(CN3CCC(N4CCOCC4)CC3)c(-c3ccc4c(c3)OCO4)n2)cc1 | -2.6% | ? | -66.5* | 0.0% | 0.4% | 9.4%
Cc1ccc(N=Nc2ccc3ccccc3c2O)cc1 | ? | ? | -11.9 | ? | -7.2% | -14.0%
COc1cc(OC)c(N(C)S(=O)(=O)c2cccc(C(=O)OCC(=O)N3CCOCC3)c2)cc1Cl | ? | ? | 36.1 | -0.2% | 0.2% | 4.1%
Cc1ccc2nc(NC(=O)CSc3nc4c(c(=O)n3C)SC(C)C4)sc2c1 (centres undefined) | 20.6µM* | 20.6µM* | -56.3* | -22.7% | 2.6% | -26.0%
CCOc1ccc(-n2ccnc2SCC(=O)Nc2ccc3c(c2)OCO3)cc1 | 3.6% | -20.8% | nt | nt | nt | nt
C=CCOc1ccc(/C=C2/C(=N)N3N=C(CC(=O)N4CCCC4)SC3=NC2=O)cc1OC | -1.6% | 0.8% | 0.9 | -4.2% | -17.8% | 2.0%
Cc1cn([C@H]2C[C@H](O)[C@@H](/C=C/C(=O)NCc3ccc4c(c3)OCO4)O2)c(=O)[nH]c1=O | 6.8% | 1.9% | 3.1 | 19.8% | nt | 11.1%
COc1ccc(-n2c(C(C)(C)C)csc2=Nc2c(C)n(C)n(-c3ccccc3)c2=O)cc1 | -3.3% | -19.9% | -3.5 | 7.4% | 0.7% | 12.5%
Oc1c(CN2CCCCC2)cc(COCc2ccccc2)c2cccnc12 | 4.11µM* | 4.61µM* | -105.0* | 7.31µM* | -12.1% | 2.91µM*
COc1cccc(/C=N\NC(=O)C2C(=O)NCC2c2ccccc2)c1O (centres undefined) | ? | 23.1µM* | 43.8 | -28.6% | -12.3% | ?
Cc1cc(C2=NNC(=NC3CCCCC3)SC2)c(C)n1-c1c(C)n(C)n(-c2ccccc2)c1=O | -4.7% | ? | -4.1 | -16.1% | 8.8% | -18.1%
CNC(=O)c1c(NC(=O)c2ccc(S(=O)(=O)N3CCCCC3)cc2)sc2c1CCN(C(C)C)C2 | ? | ? | 32.6 | -23.1% | -17.0% | -24.5%
O=C(O)CN(C1CCCCC1)S(=O)(=O)c1ccc(F)cc1 | -2.9% | 8.1% | -3.8 | 8.9% | 7.9% | 14.1%
CN(C)c1ccc(/C=C/c2ccc3cc(N)ccc3n2)cc1 | 7.08µM* | 3.16µM* | nt | nt | nt | nt
O=C(CCNS(=O)(=O)c1ccccc1F)N1CCN(C/C=C/c2ccccc2)CC1 | 3.9% | ? | -19.8 | 1.3% | -3.8% | -11.1%
Cc1cc(C)nc(SCc2nnc(SCC#N)n2-c2cccc(Cl)c2)n1 | ? | 20.6µM* | -4.5 | 7.5% | -6.1% | 2.0%
COc1cc(OC)c2c(-c3ccccc3)cc(=O)oc2c1C(CCN1CCCCC1)c1ccc(N(C)C)cc1 (centres undefined) | 10.3µM* | 14.6µM* | -18.1 | -20.9% | 10µM* | -29.2%
C[C@@H]1CCC2[C@@H](C)[C@@H](O)O[C@@H]3O[C@@]4(C)CC[C@@H]1[C@@]23OO4 (some centres undefined) | 0.0411µM* | 0.0944µM* | nt | nt | nt | nt
SMILES | TDP1 cell CPT | DT40 TDP1 no CPT | IL-1B inflam inh | HT1080-NT tox | uPA surface inh | HT1080 IDH1KD tx
COC(=O)c1c(N)n(-c2ccc(NC(C)=O)cc2)c2nc3ccccc3nc12 | 23.1µM* | 20.6µM* | -52.2* | 9.3% | -6.0% | 9.7%[9.24 µM]
COc1c(CC=C(C)C)cc(C2CC(=O)c3c(O)cc(O)cc3O2)cc1CC=C(C)C (centres undefined) | ? | ? | ? | ? | 7.94µM* | ?
O=c1ccn([C@@H]2O[C@H](CNCc3ccccc3OCc3ccc(Cl)cc3Cl)[C@@H](O)[C@H]2O)c(=O)[nH]1 | 20.6µM* | ? | -18.1 | -17.6% | nt | -13.7%
O=C(OCC(O)C(O)C(O)COC(=O)c1ccccc1)c1ccccc1 (centres undefined) | 11.7% | 2.8% | 0.1 | 0.5% | 10.2% | 1.4%
Cc1cc(Br)ccc1NC(=O)CN(C)C(=O)c1cc([N+](=O)[O-])ccc1N1CCOCC1 | -23.9% | ? | -59.4* | -5.5% | -6.1% | -2.8%
CN1C(CC(=O)Nc2ccc(Cl)cc2Cl)c2ccccc2CC1(C)C (centres undefined) | 10.3µM* | 16.4µM* | nt | -12.7% | -4.1% | ?
COc1ccc(NC(=O)/C(C#N)=C\c2ccc(-c3cccc(C(=O)O)c3C)o2)cc1 | ? | 4.61µM* | -18.0 | -18.7% | -5.0% | -19.8%
OC[C@H](S)CS | 8.91µM* | 15.8µM* | nt | nt | nt | nt
CCOC(=O)C1CCCN(C(=O)c2ccc3c(c2)sc2nc(-c4ccc(C)cc4C)cn23)C1 (centres undefined) | 16.4µM* | 18.4µM* | nt | nt | nt | nt
CCCSC1=NC2(CCN(C(=O)NC3CCCCC3)CC2)N=C1c1ccc(OC)cc1 | 23.1µM* | 23.1µM* | nt | nt | nt | nt
Cc1cccc(NC(=S)NC23CN4CN(CN(C4)C2)C3)c1C | -13.2% | -22.0% | 5.5 | 8.0% | -0.2% | 5.2%
CC(=O)N1c2ccc(S(=O)(=O)N3CCC(C(=O)NCCc4ccc(Cl)cc4)CC3)cc2CC1C (centres undefined) | 16.4µM* | 10.3µM* | -2.0 | ? | -14.1% | -20.8%
CC(=O)Nc1ccc(NC(=O)C2(C)Cc3c(-c4ccc5c(c4)OCO5)ccnc3O2)cc1 (centres undefined) | 0.6% | -8.6% | 0.0 | -11.0% | nt | -17.4%
Cc1ccc(S(=O)(=O)c2nc(Nc3ccccc3)sc2Cl)cc1 | ? | ? | 0.0 | -12.2% | 2.6% | -14.1%
CC(=O)c1ccc(NC(=O)CSc2nnc3ccc(-c4ccc(Cl)cc4)nn23)cc1 | -12.4% | -11.3% | nt | nt | nt | nt
Cc1cc(C)cc(NC(=O)C(OC(=O)c2sccc2C)c2ccccc2)c1 (centres undefined) | -20.9% | ? | 12.6 | 9.7% | 8.8% | 9.4%
CCCOC(c1ccccc1)(c1ccc(C(F)(F)F)cc1)C(Oc1nc(C)cc(C)n1)C(=O)O (centres undefined) | 18.4µM* | 20.6µM* | 27.5 | ? | ? | ?
CCc1ccccc1S(=O)(=O)Cc1ccc(C(=O)NC(C)C)o1 | ? | -25.6% | -11.0 | 6.5% | 1.7% | -0.8%

Screening data (PubChem BioAssay)
